Screens as filed in PubChem.
Kir21 block: blocks the mouse Kir2.1 inward-rectifier potassium channel. HEK293-Kir2.1, FluxOR thallium flux fluorescence; active compounds read low. B-score at 10 µM. 0.85% of 310,000 active;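 active = fluorescence ratio B-score at or below minus 3 SD of library scores, with starting-brightness B-score within 2 SD, cut at about -4.2 in these data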;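 note: channel flux triggered by added potassium and thallium sulfate stimulus; B-score of peak minus minimum fluorescence over baseline after thallium stimulus; more negative B-score means stronger Kir2.1 block with less thallium influx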
GPR7 antagonist: blocks human GPR7 receptor signaling; GPR7-expressing cells, fluorescence antagonist assay; inhibition, % at 4.4 µM; 1.1% of 290,000 active; AID 1861; in the data active = inhibition above about 16%, passing the limit was not always enough;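 note: cells stimulated with the agonist NPW; 0% = agonist with vehicle and 100% = vehicle without agonist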
Target sequence (P48145 whole entry, looked up): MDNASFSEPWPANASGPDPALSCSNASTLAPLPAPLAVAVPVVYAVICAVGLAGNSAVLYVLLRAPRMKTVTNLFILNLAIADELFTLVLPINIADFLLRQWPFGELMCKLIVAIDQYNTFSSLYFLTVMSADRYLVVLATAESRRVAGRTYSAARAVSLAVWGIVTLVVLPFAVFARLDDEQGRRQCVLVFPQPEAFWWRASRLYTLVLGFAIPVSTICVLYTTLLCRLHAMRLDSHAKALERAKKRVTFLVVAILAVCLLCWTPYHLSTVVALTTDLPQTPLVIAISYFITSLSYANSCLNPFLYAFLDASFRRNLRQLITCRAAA
TMEM16A act: activators or potentiators of mouse TMEM16A chloride channel | AID 623877 | 0.3% of 340,000 active | B-score at 10 µM | HEK293 TMEM16A/YFP-H148Q/I152L, iodide quench fluorescence; active compounds read low;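 active = fluorescence-ratio B-score plate-corrected deviation score at least 3 library SD below zero, with starting fluorescence score within 5 deviations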;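 note: channel opened by trigger with iodide after compound preincubation; score built on the fluorescence ratio of max minus min over baseline; more negative score means more quench and so TMEM16A activation or potentiation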
TMEM16A inh: blocks the mouse calcium-activated chloride channel TMEM16A; Q8BHY3; 1.2% of 310,000 active; HEK293 TMEM16A/YFP iodide influx fluorescence, ionomycin; AID 588511; normalized B-score (activity score, 25-100; higher = stronger inhibition) at 10 µM;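 active = ratio plate-corrected score three or more library SD toward inhibition, starting fluorescence score within five deviations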;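 note: score derived from kinetic fluorescence span divided by baseline fluorescence per well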
CHT PAM: allosteric activators of human choline transporter CHT. Q9GZV3. B-score at 10 µM. AID 488977. 0.49% of 310,000 active. CHT-expressing cells, membrane potential dye, choline EC20; active compounds read high; LV-AA mutant CHT in HEK293 cells;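 active = initial fluorescence not abnormally high and integrated response B-score, plate-corrected, over 3 SD above library mean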
CHT inh: human CHT choline transport inhibition | Q9GZV3 | CHT-expressing cells, membrane potential dye, choline response; active compounds read low | B-score at 10 µM | 0.86% of 310,000 active;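 active = B-score over 3 SD under the library average, and starting fluorescence ratio not unusually high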;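 note: choline stimulus applied at its EC90 after an EC20 pre-addition; B-score computed on integrated fluorescence ratio after choline addition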
An asterisk follows results filed as active; i = inactive; / = no result given; ! = repeats disagree. Shown are actives, neighbours in structure and some others; about 3.7% of the full set was active somewhere.

SMILES | Kir21 block | GPR7 antagonist | TMEM16A act | TMEM16A inh | CHT PAM | CHT inh
Cc1cccc(C)c1N1C(=O)CCC(C)(C)C1=O | 2.1 | 10 | i | i | i | i
CCN1CCN(c2nc3c(c(=O)n(C)c(=O)n3C)n2CCSc2ncccn2)CC1 | 0.17 | -4 | i | i | i | -7.5*
Cc1ccccc1CN(C)CC(=O)NC(C)CCc1ccccc1 (stereo not given) | -11* | 6 | i | i | i | i
CC(C)C(=O)Nc1cc2c3c(c1)CCN3C(=O)CC2 | 0.07 | -3 | i | i | i | i
COc1ccc(CNC(=O)c2csc(Cc3ccc(OC)cc3)n2)cc1 | -11* | -8 | i | i | i | i
N#CC1=C(N)NC(SCc2ccc(Br)cc2)=C(C#N)C12CCCCC2 | 0.02 | 4 | i | 100* | i | i
O=c1[nH]c(/C=C/c2ccc(Cl)cc2Cl)c([N+](=O)[O-])c(=O)[nH]1 | -0.24 | -15 | i | i | i | i
C1=C(CCNc2ncnc3nc[nH]c23)CCCC1 | -0.01 | -6 | i | 25* | i | i
Cc1ccc(-c2cc(C(F)(F)F)n3nc(C(=O)NCCCn4ccnc4)cc3n2)cc1C | 0.97 | -18 | i | i | i | i
Nc1c(/C=C2/C=CC(=O)C(O)=C2)c(=O)nc2sc(CC(=O)N3CCCCC3)nn12 | 0.1 | 6 | -5.5* | i | i | i
CN(CC(=O)NCCc1ccc(F)cc1)Cc1ccc(Br)cc1 | -6.6* | 15 | i | i | i | i
CSc1ccccc1NC(=O)CN(C)C(=O)C1CCN(C(=O)Nc2ccccc2)CC1 | -0.08 | / | i | i | i | i
CC(C)Cn1c(N)c(C(=O)COC(=O)C2CC(=O)N(Cc3ccccc3Cl)C2)c(=O)n(C)c1=O (stereo not given) | -0.08 | -13 | -4.6* | i | i | i
Cc1ccc2c(c1)C(=O)C(=O)N2CCOc1ccccc1 | 0.27 | 33* | i | i | i | i
CCOC(=O)CC(NS(=O)(=O)c1ccc(NC(C)=O)cc1)c1ccc(OCC)cc1 (stereo not given) | -0.24 | -11 | i | 25* | i | i
COc1cc(C2OC(=O)C3C(c4ccc(OC(C)=O)c(OC)c4)OC(=O)C23)ccc1OC(C)=O (stereo not given) | 0.69 | / | i | i | i | i
O=C(CSc1c2c(nc3cc(Cl)ccc13)CCCC2)NCc1ccco1 | -6.5* | 0 | i | i | i | i
COCc1cc(=O)n2[nH]cc(-c3ccsc3)c2n1 | 1.1 | -16 | i | i | i | i
CCOC(=O)c1c(C)oc(NC(=O)CCl)c1C(=O)OCC | 0.34 | -5 | i | i | i | i
CCOc1ccc(S(=O)(=O)NCCC(=O)NC2CCCCC2)cc1 | -0.98 | / | i | i | i | i
CC1CCCC(NCC(O)COC(c2ccc(F)cc2)c2ccc(F)cc2)C1C (stereo not given) | -3.9 | 56* | i | i | i | i
CCOC(=O)c1c(N/N=C/c2ccncc2)n[nH]c1C | 0.45 | -2 | i | i | i | i
CC1(C(=O)Nc2nc3ccccc3s2)CC1(Br)Br (stereo not given) | 2.4 | -7 | i | i | i | i
CCN1CCN(C(=O)C(Cc2ccccc2)NC(=O)c2ccc(Cl)c(S(=O)(=O)N(C)C)c2)CC1 (stereo not given) | / | / | -46* | / | / | /
CC(C)COC(=O)c1cc(-c2ccc(/C=N/n3cnnc3)o2)ccc1Cl | 2.1 | -10 | i | i | i | i
SMILES | Kir21 block | GPR7 antagonist | TMEM16A act | TMEM16A inh | CHT PAM | CHT inh
Cn1c(=O)cc(SCC(=O)NCC2CCCO2)c2ccc(Cl)cc21 (stereo not given) | -0.66 | -1 | i | i | i | i
Nc1nc2c(s1)CCCCCCCCCC2 | -7.4* | -13 | i | i | i | i
CCCN(CCC)CCCNC(=S)Nc1ccc2nc(N3CCCC3)cc(C)c2c1 | -0.74 | -6 | i | i | i | -9.5*
Cc1ccc(S(=O)(=O)N2CCC(=O)N(C(COCc3cccc(C(F)(F)F)c3)Cc3ccccc3)CC2)cc1 (stereo not given) | 0.95 | -6 | -19* | i | i | i
CCc1ccc(CN(C)C(=O)c2cc(COc3cccc(C(F)(F)F)c3)on2)nc1 | -1.4 | -24 | i | i | i | i
O=C(c1ccc2c3n(nc2c1)-c1ccccc1CO3)N1CCCCC1 | 0.7 | / | i | i | i | -5.3*
